The source of these data is PubChem BioAssay AID504465 (National Center for Advancing Translational Sciences (NCATS), 2011).

Out of some 2,100 compounds screened, about 210 (10%) were called active. Roughly 53% stayed inconclusive and do not appear here. The list shows a part of the results. Unmarked numbers belong to inactive results. The call rests on the fitted dose curve; in most records, active means well fitted inhibition curve with a large enough effect; inconclusive means small, poorly fitted or top-dose-only effect, or effect the other way; inactive means no such curve, though single readings can be large or run the other way.
Potency means the concentration at half of the fitted maximal effect.

This experiment can be described thus: IN Cell qHTS Assay for Inhibitors of the mTORC1 Signaling Pathway in MEF (Tsc2-/-, p53-/-) Cells: Sytravon. Further: nearly all actives have a fitted effect of over 60% in size. As to conditions: phospho-rpS6 immunofluorescence, 24 h; series mostly up to 38.3 µM; activity, negative = inhibition: at the top concentration. The text has this:
NIH Molecular Libraries Probe Production Centers Network [MLPCN] NIH Chemical Genomics Center [NCGC] MLPCN Grant: NS059428-01 Assay Submitter (PI): Blenis, John; Hoffman, Greg; Harvard University NCGC Assay Overview: Thee mammalian target of rapamycin (mTOR) is an intracellular serine/threonine kinase Aberrant regulation of mTOR signaling plays a causative role in a number of human diseases, including cancer, benign tumors such as lymphangioleiomyomatosis (LAM) and Tuberous Sclerosis Complex (TSC), and metabolic diseases such as diabetes and obesity. This project aims to identify inhibitors of ribosomal protein S6 (rpS6) phosphorylation. The phosphorylation of rpS6 is a key event downstream of mTOR activation. The assay uses a phospho-specific antibody of phospho-rpS6 to detect inhibitors of mTOR activation. Mutations in the Tsc1 and Tsc2 genes are the underlying genetic lesions responsible for TSC, causing constitutive activation of the mTORC1 pathway and leading to profound effects on cell metabolism. Aberrant metabolism in cancer has recently received significant attention as a target to develop therapeutic agents in the treatment of cancer1. As Tsc2-/- cells have lost the ability to respond to energy and growth factor deprivation, these cells are unable to properly down regulate cellular biosynthetic processes in response to metabolic stress, and are thus extremely sensitive to glucose deprivation-induced death.2 A central goal of this project is to explore the unique cell survival and metabolic properties of cells with Tsc1 or Tsc2 by screening for compounds that selectively target the Tsc2-/- MEFs by screening both Tsc2-/- and WT MEF cell lines. We hope to better understand these aspects of TSC physiology in order to exploit them for therapeutic benefit.
NCGC IN Cell Assay Protocol: For quantitative high throughput analysis of mTORC1 signaling, we developed a cell-based assay for immuno-fluorescence based detection of rpS6 phosphorylation on the Acumen Explorer that will be used a platform for the primary small molecule screen. Mouse embryonic fibroblasts (MEFs) are cultured in 1536-well plates using DMEM + 10% FBS. Twenty-four hrs after plating, test compounds (solubilized in DMSO) are delivered and incubated with the cells for 24 hrs at 37 degree Celsius. Following the incubation, media with compound is aspirated and the cells are fixed in 4% paraformaldehyde (PFA) containing PBS + 0.2% TX-100. Next, PFA is aspirated, cells are washed two times with PBS plus 0.2% TX-100 and the cells are blocked for 1 hr at room temperature (blocking buffer: LiCOR Blocking Buffer plus 0.2% TX-100). This is followed by aspiration and staining with Alexa-488 conjugated-phospho-rpS6 Ser235/236 antibody for 2 hours at room temperature (Cell Signaling Technology # 4803, 1:50 dilution in blocking buffer). Cells are washed two times with PBS plus 0.2% TX-100, and stained with 10 uM propidium iodide (PI) for 20-25 minutes for cell number measurement (1:500 dilution of Hoescht staining is also added for IN Cell imaging). Active wells which are selected (based on Acumen results) are imaged on the IN Cell 1000 (GE Healthcare) using the D360/40X and HQ480/40X excitation filters for the Hoechst and Alexa-488 cytoplasmic stains, respectively. The fluorescence emission filters used were HQ460/40M and HQ535/50M for the Hoechst and Alexa-488 cytoplasmic stains, respectively. The normalized phospho-S6 staining is calculated as the ratio of […] for the single concentration rapamycin control (7.5 nM) and DMSO columns. […] Inhibition of the pathway is defined based on the normalized phospho-S6 intensity in rapamycin treated cells. Each treatment is reported as the % positive cells in the well, where thresholds are defined by selecting wells with the highest and lowest signal and differentiating between the % non-active and % active populations. […]
For orientation: In qHTS, concentration-response curves come from the screen itself.
With `Cc1ccccc1CSCCNC(=O)C1CCN(S(=O)(=O)Cc2ccccc2)CC1`, the “activity, negative = inhibition” value was -21.6%.

As for `CC1CCCCN1S(=O)(=O)c1cc2c(=O)nc3ccccn3c2cc1Cl` (stereo not drawn), the “activity, negative = inhibition” value is 1.56%.

For the compound `COc1ccc(NC(=O)c2ccco2)cc1NC(=O)COc1ccc(Cl)c(C)c1`, the “activity, negative = inhibition” value was -24%.

Regarding `CC1CCc2nc3ncn(CC(=O)Nc4cccc(C#N)c4)c(=O)c3cc2C1` (stereo not drawn), the “activity, negative = inhibition” value is 1.3%.

As for `O=S(=O)(NCC(c1ccco1)S(=O)(=O)c1cccs1)c1ccc(Cl)cc1` (stereo not drawn), the “activity, negative = inhibition” value was -5.76%.

Turning to `CCc1ccccc1NS(=O)(=O)c1ccc2[nH]cc(C(=O)NC3CCCC3)c(=O)c2c1`, the “activity, negative = inhibition” value is 11.2%.

With `O=c1c(-c2cc(-c3ccc(F)cc3)nc3c2COc2ccc(Cl)cc2-3)coc2ccc(F)cc12`, the “activity, negative = inhibition” value is 19.8%.

Turning to `COc1ccc(OC)c(NC(=O)Cn2c(=O)n(Cc3ccccc3)c(=O)c3ccccc32)c1`, the “activity, negative = inhibition” value was -2.9%.

Take `CC(C)c1ccc(NC(=O)CSC2=Nc3ccccc3C3=NC(CCC(=O)NCc4ccc(F)cc4)C(=O)N23)cc1` (stereo not drawn): the “activity, negative = inhibition” value is -1.18%.

Turning to `Cc1ccc2nc3sc(C(=O)Nc4ccc(F)cc4)cc3cc2c1`, the Potency is 2.33 µM (active).

Turning to `CC(C)(C)c1ccc(NC(=O)CSc2nnc3scc(-c4ccccc4)n23)cc1`, the “activity, negative = inhibition” value was 29.3%.

With `Cc1ccc(NC(=O)C2CCCN(S(=O)(=O)c3ccc4c(c3)CCCC(=O)N4)C2)cc1Cl` (stereo not drawn), the “activity, negative = inhibition” value was 1.08%.

Take `CC[C@@H](C)[C@@H](C(=O)Nc1ccc(C)cc1)N1Cc2ccccc2C1=O`: the “activity, negative = inhibition” value was -14.1%.

For the compound `CC(C)S(=O)(=O)c1oc(-c2ccc(F)cc2)nc1S(=O)(=O)c1ccc(F)cc1`, the Potency was 0.826 µM (active).

Turning to `COc1ccc(-n2nc3c(N4CCCC(C(=O)NCc5ccccc5C)C4)nnc(C)c3c2C)cc1` (stereo not drawn), the Potency was 5.85 µM (active).

For the compound `CC(C)(C)c1ccc(S(=O)(=O)NCc2ccc3c(c2)CCN3C(=O)c2ccccc2)cc1`, the “activity, negative = inhibition” value is 2.27%.

As for `COc1cccc(NC(=O)CSc2c3c(nc4ccccc24)CCCC3)c1`, the “activity, negative = inhibition” value is -76.4%.

In the case of `Cc1nnc(N2CCCC(C(=O)Nc3cc(F)ccc3F)C2)c2nn(-c3ccccc3)c(C)c12` (stereo not drawn), the “activity, negative = inhibition” value was -20.1%.

`CCNS(=O)(=O)c1ccc(NC(=O)CSc2nc(-c3ccco3)cc(C(F)(F)F)n2)cc1`: the Potency is 0.233 µM (active).

As to `CCOC(=O)c1sc2ccccc2c1S(=O)(=O)Nc1ccc(CC)cc1`, the “activity, negative = inhibition” value was 0%.

As to `O=C(Cn1cc(SCc2ccccc2)c2ccccc21)N1CCCCC1`, the “activity, negative = inhibition” value was -24.4%.

As to `CCCCOc1cccc(NC(=O)c2cccc(C(=O)Nc3cccc(OCCCC)c3)c2)c1`, the Potency is 11.7 µM (active).

Regarding `O=C(NCCc1ccccc1Cl)c1ccc2c(=O)n(-c3ccccc3)c(=O)[nH]c2c1`, the “activity, negative = inhibition” value was -43.6%.

For `O=C(NCC1CCN(Cc2ccccc2Cl)CC1)c1cc2ccc3cccnc3c2[nH]1`, the “activity, negative = inhibition” value is -19.1%.

Consider `COc1ccc(OC)c(NC(=O)c2nc(S(=O)(=O)Cc3ccc(F)cc3)ncc2Cl)c1`, for which the Potency was 2.33 µM (active).

Turning to `CCCn1c2ccccc2c2cnn(CC(=O)N(CCCOC)Cc3ccco3)c(=O)c21`, the “activity, negative = inhibition” value was -4.31%.

`CCCn1c(=O)sc2cc(NC(=O)c3ccc(OC)c(Br)c3)ccc21`: the “activity, negative = inhibition” value was 17%.

Take `Nc1c(C(=O)Nc2ccccc2F)sc2nc3c(cc12)CCCCCC3`: the “activity, negative = inhibition” value is -18.6%.

`c1ccc(N2CCN(c3ncnc4c3nc3n4CCCCC3)CC2)cc1`: the “activity, negative = inhibition” value was -7.73%.

On to `Nc1c(C(=O)c2ccc(F)cc2)sc(Nc2ccccc2F)c1S(=O)(=O)c1ccc(Br)cc1`, for which the “activity, negative = inhibition” value was 0.296%.

As to `COc1ccc(CNC(=O)c2c(Nc3ccccc3C)sc(C(=O)c3ccccc3)c2N)cc1`, the “activity, negative = inhibition” value is -15.4%.

With `COc1cccc(CNC(=O)CCn2cccn2)c1`, the “activity, negative = inhibition” value was 0.892%.

Regarding `COCCCNC(=O)c1sc2nc(C)c(C(=O)Nc3ccc(C)cc3C)c(-c3ccc(Cl)cc3)c2c1N`, the “activity, negative = inhibition” value was -18.8%.

Consider `O=C(NCCCc1nc2ccccc2n1Cc1ccc(Cl)cc1)c1ccco1`, for which the “activity, negative = inhibition” value was -10.8%.

In the case of `O=C(NCCc1ccccc1Cl)c1sc2ncccc2c1-n1cccc1`, the “activity, negative = inhibition” value is 1.3%.

Turning to `CCS(=O)(=O)c1oc(-c2ccc(F)cc2)nc1S(=O)(=O)c1ccccc1`, the Potency is 0.208 µM (active).

On to `CCCS(=O)(=O)N1CC(=O)N(c2ccccc2F)C(C)(C(=O)NC2CCCCCC2)C1` (stereo not drawn), for which the “activity, negative = inhibition” value was 1.49%.

As to `CCC1CCCCN1CCCNC(=O)c1cc2c(Cl)nc3ccccc3c2s1` (stereo not drawn), the Potency is 14.7 µM (active).

In the case of `Cc1nc2scc(C)n2c(=O)c1S(=O)(=O)Nc1ccc(N2CCN(S(C)(=O)=O)CC2)cc1`, the “activity, negative = inhibition” value was 25.4%.

Turning to `C=CCc1ccc(OCc2ccc(C(=O)Nc3ccc(NC(C)=O)cc3)o2)c(OC)c1`, the “activity, negative = inhibition” value is -24%.

In the case of `COc1ccc(NC(=O)c2sc3nc(-c4ccc(OC)cc4)cc(C(F)(F)F)c3c2N)cc1`, the “activity, negative = inhibition” value was 15.3%.

For the compound `COc1ccccc1Nc1cc(C(=O)NCCCN(C)C2CCCCC2)c2ccccc2n1`, the Potency is 1.65 µM (active).

Consider `CCCN(CCC)CC(O)Cn1cc(/C=C/C(=O)c2ccc(OCC)cc2)c2ccccc21` (stereo not drawn), for which the Potency is 14.7 µM (active).

As to `COc1ccc(C2=CC(c3ccc(F)cc3)n3ncc(C(=O)Nc4ccc(C)cc4)c3N2)cc1` (stereo not drawn), the “activity, negative = inhibition” value is -0.389%.

As for `CCc1ccc2oc(C(=O)N(Cc3cccc(Cl)c3)Cc3ccco3)c(C)c2c1`, the “activity, negative = inhibition” value was 1.43%.

Turning to `Cc1c(Cl)cccc1NC(=O)c1ccc2c(c1)nnn2C1CCCC1`, the “activity, negative = inhibition” value was -0.577%.

As to `COc1ccc(N(Cc2ccccc2)C(=O)c2nc(S(C)(=O)=O)ncc2Cl)cc1`, the Potency was 2.33 µM (active).

With `CCN1CCN(CCCNC(=O)c2cc3c(s2)-c2c(C)cccc2OC3)CC1`, the Potency is 14.7 µM (active).
